Results published in PubChem BioAssay AID540277 (National Center for Advancing Translational Sciences (NCATS), 2011).
The whole screen tested about 320,000 compounds, of which about 55 (0.02%) were called active. Not shown: some 3% with an inconclusive outcome. For the sample, actives were picked, then their nearest neighbours and some compounds at random. Unmarked numbers belong to inactive results. Cut-off read from the data, not from the text of the source: active = potentiation above about 80%; inconclusive = between about 30% and that limit; inactive = weaker than that.

Molecular target: Transient receptor potential cation channel subfamily V member 1 (Homo sapiens) (UniProt Q8NER1)
Experiment: HTS Assay for Compounds that Act as Potentiators of the Vanilloid Receptor 1; note: 0% is about no effect
Conditions: TRPV1-expressing cells, Fluo-8 calcium influx, capsaicin EC20 potentiation; at 8.33 µM; hits give high values
From the text: The transient receptor potential ion channel, family V, number 1, (TRPV1) is one of the most important molecular transducers of painful stimuli and a potential target for analgesic drug development. Although recent clinical trials with orthosteric antagonists have not produced a successful drug because of a hyperthermia side effect and their tendency to block thermal noxious pain, this ion channel is undeniably well placed in the pain pathway, and the idea of blocking pain signals before they enter the CNS is an excellent concept and of proven efficacy when TRPV1 agonists are used. We propose a new approach involving allosteric modulation to impose an activity-dependent constraint within the context of inflammation and tissue damage that would alter the responsiveness of the channel in a way that an orthosteric vanilloid antagonist cannot achieve. We believe that the allosteric modulator approach has not been explored for this target. The main goal of this proposal is to identify additional, new, potent allosteric modulators of TRPV1 that can be used to investigate TRPV1 function. Our recent report provides evidence of proof of concept, but the compounds are just at the edge of utility in terms of potency. […] The question of whether they can be used as analgesic agents is complex, but if suitable compounds are identified then testing for analgesic properties will be conducted. NIH Chemical Genomics Center [NCGC] NIH Molecular Libraries Probe Centers Network [MLPCN] MLPCN Grant: MH089480-1A1 Assay Submitter (PI): Michael Iadarola, National Institute of Dental and Cranofacial Research
Upon TRPV1 activation in TRPV1 cells, the channel opens and extracellular cations flow through the channel into the cytosol. A calcium binding dye (Fluo-8) becomes fluorescent when bound to calcium. This dye is pre-loaded into cells and is used as a marker for calcium influx. The amount of accumulated calcium is precisely quantified using the FDSS kinetic reader and the calcium dye. For the HTS assay, freshly prepared cells are plated at a density of 2000/well in 3 ul medium in 1536-well plates and cultured overnight at 35.5C. Cells will be loaded with 1 ul of the homogeneous calcium dye (ABD Bioquest) at room temperature for 40 to 90 minutes. Plates will be loaded into the FDSS kinetic reader and a 1 sec / cycle for 10 second baseline signal will be measured. Compound library will then be added with a pintool at 23 nl and measured kinetically for 3 minutes. This portion of the read is considered the agonist portion of the screen. Following the 3 minutes of incubation, an on board pipettor will deliver 1 ul of capsaicin for a final concentration equal to the EC20. Signal will be measured kinetically for an additional 2 minutes. This portion of the read is considered the allosteric enhancer portion of the screen. The FDSS reader has a standard filter set capable of measuring calcium bound Fluo-8 (ex=480 and em=520 nm).

Transient receptor potential cation channel subfamily V member 1 (Homo sapiens), sequence (Q8NER1 whole entry, looked up): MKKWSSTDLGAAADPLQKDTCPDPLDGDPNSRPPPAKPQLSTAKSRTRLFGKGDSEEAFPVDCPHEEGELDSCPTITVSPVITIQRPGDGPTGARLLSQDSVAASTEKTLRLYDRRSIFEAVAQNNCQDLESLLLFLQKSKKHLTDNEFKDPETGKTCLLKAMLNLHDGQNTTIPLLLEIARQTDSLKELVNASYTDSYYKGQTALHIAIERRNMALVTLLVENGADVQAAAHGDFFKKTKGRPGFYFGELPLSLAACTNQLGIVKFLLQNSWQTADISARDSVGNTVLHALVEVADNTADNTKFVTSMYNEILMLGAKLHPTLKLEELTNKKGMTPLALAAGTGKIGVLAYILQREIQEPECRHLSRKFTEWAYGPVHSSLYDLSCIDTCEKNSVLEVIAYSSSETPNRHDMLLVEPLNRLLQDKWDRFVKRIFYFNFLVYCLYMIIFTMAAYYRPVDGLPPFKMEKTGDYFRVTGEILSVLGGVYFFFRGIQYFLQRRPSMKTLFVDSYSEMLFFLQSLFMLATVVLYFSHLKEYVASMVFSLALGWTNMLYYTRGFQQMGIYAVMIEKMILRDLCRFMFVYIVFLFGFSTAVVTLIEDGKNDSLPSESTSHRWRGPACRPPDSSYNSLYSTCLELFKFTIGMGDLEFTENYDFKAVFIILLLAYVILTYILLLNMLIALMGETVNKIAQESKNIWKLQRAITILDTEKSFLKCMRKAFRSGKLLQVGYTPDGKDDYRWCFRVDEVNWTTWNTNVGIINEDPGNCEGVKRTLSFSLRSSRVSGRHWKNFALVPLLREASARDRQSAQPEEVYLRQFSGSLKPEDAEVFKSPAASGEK

Compound	potentiation
Cc1cc(C)cc(-c2nnc(SCC(=O)NC3CC3)o2)c1	-9.15%
COc1ccc2c(C)cc(SCC(=O)NCC3CCCO3)nc2c1 (configuration not stated)	-8.57%
CCN(c1ccccc1)S(=O)(=O)c1cccc(C(=O)NCc2ccccc2CN2CCOCC2)c1	-5.32%
COc1ccc(CN2CCc3nc(Nc4ccccc4)ncc3C2)c(OC)c1OC	1.32%
CCN(CC(=O)Nc1c(F)cccc1F)C(=O)c1cnc(C)cn1	-6.22%
COc1ccc(CN2CCN(C(=O)c3cc(C4CC4)nn3-c3ccccc3)CC2)cc1F	1.31%
CC1CC1C(=O)OCC(=O)Nc1cccc(F)c1 (configuration not stated)	-20.7%
Cc1c(C(=O)NNC(=O)c2ccncc2)oc2ccccc12	-17.2%
COc1cccc(NC(=O)CN(C)CC(=O)c2c(N)n(Cc3ccccc3)c(=O)n(C)c2=O)c1	23.5%
CC(=O)N(CC1CCCO1)C1(C(=O)NC2CCCC2)CCCCC1 (configuration not stated)	-6.84%
CC(=O)NCC(=O)N(Cc1ccco1)C1(C(=O)NC2CCCC2)CCCCC1	85.2% (active)
CCOc1ncccc1C(=O)OCC(=O)c1c[nH]c2ccccc12	3.1%
CCCCn1nc(C(=O)Nc2cccc(C(=O)NC3CC3)c2)c2ccccc2c1=O	-5.5%
Cc1cc(C(=O)Nc2nnc(C3CC3)s2)c(C)s1	9.37%
Cc1ccc(S(=O)(=O)Nc2nc(CN3CCOCC3)nc3sc(C)c(C)c23)cc1	21.7%
O=C(CN1CCN(S(=O)(=O)c2ccc(Cl)s2)CC1)N1CCCCC1	-6.4%
O=C(Nc1ccccn1)C1CCN(S(=O)(=O)c2ccccc2)CC1	-3.8%
Cc1ccc2ccc3c(c2n1)NS(=O)(=O)c1ccccc1-3	18.5%
Cc1cc(C(=O)COc2ccc(Br)cc2F)c(C)n1C1CC1	-6.81%
O=C(NCCN1CCOCC1)c1cccc(S(=O)(=O)Nc2ccc(F)cc2)c1	6.45%
O=C(c1ccc(=O)[nH]c1)N(Cc1ccco1)C1(C(=O)NC2CCCCC2)CCCCC1	6.34%
CC1CCCN(C(=O)CN2C(=O)c3ccccc3S2(=O)=O)C1 (configuration not stated)	7.53%
NS(=O)(=O)c1ccc(CNC(=O)c2cccc(S(=O)(=O)N3CCc4ccccc43)c2)cc1	23.8%

Compound	potentiation
O=C(Nc1ccc2c(c1)OCCO2)C1CCCC1	-1.56%
O=C(CN1CCCCC1)NC(=O)Nc1ccccc1F	-35.8%
COC(=O)c1sc2[nH]c(=S)n(N)c(=O)c2c1C	-11.7%
COc1cc(C#Cc2ccc3cc(CCCO)oc(=O)c3c2)cc(OC)c1	2.73%
CCN(CC)CCN1C(=O)C(=O)/C(=C(/O)c2cnn(-c3ccccc3)c2C)C1c1cccs1 (configuration not stated)	-0.404%
O=S(=O)(Nc1ccc2nc(N3CCOCC3)sc2c1)c1ccccc1	15.8%
Cc1ccc(C(=O)CN2C(=O)NC3(CCOc4ccccc43)C2=O)s1 (configuration not stated)	-10.3%
CCOC(=O)c1cc(OC(=O)c2ccccc2Cl)n(-c2ccccc2)n1	0.753%
O=C(NNC(=O)c1cc(S(=O)(=O)N2CCCCC2)ccc1Cl)c1ccccc1O	-1.67%
CC(C)c1ccc(S(=O)(=O)N2CCN(C(C)C(=O)NC3CCCC3)CC2)cc1 (configuration not stated)	-15.2%
Cc1n[nH]c(=O)c2c(NC(=O)CSc3cc(Cl)ccc3Cl)oc(C)c12	13.8%
O=c1ccc(S(=O)(=O)N2CCCC2)cn1Cc1nc(-c2ccccc2)no1	-29.3%
Cc1ccc(C(=O)Nc2ccn(C)n2)cc1	6.57%
CC(C)n1ncc2c(C(=O)Nc3ccc(CC#N)cc3)cc(C3CC3)nc21	-24.2%
COc1ccc(C(=O)N2CCN(c3ccc(C(C)=O)cc3F)CC2)cc1S(=O)(=O)NC1CC1	-8.79%
Cc1cc(C)cc(OCC(=O)OCC(=O)NC2CCCC2)c1	19.9%
O=C(NCCC1=CCCCC1)c1ccc(-n2cncn2)cc1	-28.9%
COc1cccc(-n2c(SCC(=O)NC3CCS(=O)(=O)C3)nc3ccccc3c2=O)c1 (configuration not stated)	7.53%
c1ccc2cc(CCCc3cc4ccccc4cn3)ncc2c1	-8.54%
COc1ccc(S(=O)(=O)N2CCOCC2)cc1NC(=O)Cc1coc2cc(C)ccc12	4.1%
O=C(NCCc1ccc(F)cc1)c1ccc2nccnc2c1	-3.52%
O=C(COc1ccccc1Cl)N1N=C(c2cccs2)CC1c1ccco1 (configuration not stated)	-9.15%
CCN(c1ccccc1)S(=O)(=O)c1ccc(OCC(=O)N2CCCC2)cc1	-12.3%

Compound	potentiation
Cc1ccsc1C(=O)NCCc1ccco1	-5.45%
Cc1cccc(Nc2nnc(SCC(=O)c3c(N)n(C4CC4)c(=O)[nH]c3=O)s2)c1C	22.3%
CCOc1cc(/C=C(/C#N)c2ccc(Cl)cc2)cc(Cl)c1OCC(=O)O	12.2%
O=S(=O)(Nc1cccc2cccnc12)c1cccc2cccnc12	16.1%
CCN1C(=O)C(=O)N(CC(=O)Nc2cc(C)ccc2C)C1=O	4.41%
COc1ccc(NC(=O)CC2SC(N3CCCCC3)=NC2=O)cc1OC (configuration not stated)	1.27%
CC(C)(C)C(=O)CSc1ccc(S(=O)(=O)N2CCCC2)cn1	5.19%
Cc1cccc(OCCC(=O)OCc2csc(CC(=O)Nc3ccccc3C)n2)c1	-3.33%
Cc1csc2nc(COC(=O)c3cccc(N(C)C)c3)cc(=O)n12	15%
Cc1ccn2c(=O)nc(SCC(=O)NCc3ccc4c(c3)OCO4)nc2c1	-6.94%
Cn1c(N)c(C(=O)COC(=O)/C=C/c2cccc(C(F)(F)F)c2)c(=O)n(C)c1=O	-32.4%
CC(=O)N1CCN(S(=O)(=O)c2cccc(C(=O)NC3CCC(C)CC3)c2)CC1 (configuration not stated)	0.313%
O=C(CSc1ccccc1)Nc1cccc(S(=O)(=O)N2CCCCC2)c1	-6.03%
COc1ccc(OC)c(/C=C/C(=O)c2ccc3c(c2)OCO3)c1	-3.4%
Cc1ccc(OCCC(=O)Nc2ccc(S(=O)(=O)Nc3nccs3)cc2)cc1	17.5%
COc1ccccc1C(=O)Nc1ccc(OCC(=O)N2CCCCC2)cc1	-9.6%
COc1ccc(S(=O)(=O)N2CCOCC2)cc1NC(=O)CC1CC2CCC1C2 (configuration not stated)	2%
Cc1cc(NC(=O)COc2ccccc2C#N)no1	13.6%
CC1CN(/C=C/C(=O)C(F)(F)F)CC(C)O1 (configuration not stated)	11.7%
Cc1cccc(NS(=O)(=O)c2ccc(C)c(C(=O)NCC(c3ccccc3)N(C)C)c2)c1 (configuration not stated)	1.06%
CCOc1ccc(S(=O)(=O)N2CCCCC2)cc1NC(=O)CN1CCCC1c1cccs1 (configuration not stated)	-19.8%
COCC(C)NC(=O)COc1nncc2ccccc12 (configuration not stated)	80.9% (active)
O=C(Nc1ccccc1F)c1ccc(S(=O)(=O)N2CCCCCC2)cc1	-21.7%

Compound	potentiation
CN(C)C(CNC(=O)c1ccc(OCc2cn3ccccc3n2)cc1)c1ccco1 (configuration not stated)	-3.83%
CN(CC(=O)NC1CCN(Cc2ccccc2)CC1)S(=O)(=O)c1ccc(Cl)s1	6.87%
O=C(Nc1ccccn1)C1CCN(S(=O)(=O)c2ccc3c(c2)OCCO3)CC1	1.92%
COc1ccc(-c2nc3c(c(SCC(=O)Nc4ccc(C(=O)O)cc4)n2)Cc2ccccc2O3)cc1	15.9%
Cc1noc(C)c1COc1ccc(C(=O)NCCOc2ccccc2)cc1	-13.4%
COc1ccc(-c2sc3ccc(OC)cc3c2C#Cc2ccccn2)cc1	-1.97%
CC(Sc1nnc(C2CC2)n1C1CC1)C(=O)Nc1ccc(C(N)=O)cc1 (configuration not stated)	-2.73%
COC(=O)C(C)NC(=O)COc1ccc2ccccc2c1 (configuration not stated)	3.51%
Cc1ccc(NC(=O)Cc2nc(COC(=O)C(C)NS(=O)(=O)c3ccc(C)cc3)cs2)cc1 (configuration not stated)	1.83%
COc1ccc(NC(=O)CN(C)C(=O)c2cc(C3CC3)nn2-c2ccccc2)cc1	14.7%
Cc1ccc(C(=O)NCC(c2cccs2)N(C)C)cc1S(=O)(=O)N1CCOCC1 (configuration not stated)	2.03%
CCc1cc(C(=O)Nc2nnc(C3CC3)s2)sc1C	-13.7%
O=S(=O)(c1ccc(SCc2ccccc2)nc1)N1CCCCCC1	-6.24%
O=S(=O)(NCc1ccccc1Br)c1ccccc1Br	5.51%
Oc1ccc(Cl)cc1C1C=C(c2ccc3c(c2)OCO3)NC(c2c(F)cccc2Cl)N1 (configuration not stated)	25.7%
COc1ccccc1-n1nnnc1SCC(=O)NC(=O)Cc1ccccc1	2.96%
O=C(OCC(=O)N1CCc2ccccc21)c1ccc([N+](=O)[O-])cc1	-20.6%
O=C(NCc1ccccc1CN1CCCC1)C1CCN(S(=O)(=O)c2ccc(Cl)cc2)CC1	1.5%
CCc1sc(C(=O)N2CCN(CC(=O)Nc3cccc(F)c3)CC2)cc1C	-11.7%
O=S(=O)(Nc1cc(Cl)ccc1N1CCOCC1)c1ccccc1Cl	28.9%
O=C(c1cc2ccccc2o1)N1CCN(S(=O)(=O)c2ccc(Cl)s2)CC1	-15.9%
Cc1nc2ccc(NC(=O)C3CCCCC3)cc2s1	-2.49%
Cc1cc(C(=O)COc2ccccc2Cl)c(C)n1C1CC1	-5.33%
